The whole screen tested about 5,500 compounds, of which about 2,000 (36%) were called active. Inconclusive results (about 18%) are left out. Rule as the data show it: active = normalized growth mostly below about 0.91 (no sharp cut-off); inconclusive = no clear call, values can overlap the other calls; inactive = mostly above about 0.92. Some of the results follow.
Test: chemical genetic growth profiling, strain panel (AID 1159580);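 also: tested at 20 µM; growth read once vehicle control cultures reached saturation at 30 °C; 1 = growth at the plate median or of vehicle wells; lower values mean less growth of the strain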
Details: growth OD

Measured: normalized growth

CC(C)=CCC/C(C)=C/CO
inactive: S. cerevisiae deletion strains, locus YJR075W, strain HOC1, stronger effect = lower value 1.01 | S. cerevisiae deletion strains, locus YKL009W, strain mrt4, stronger effect = lower value 0.918 | S. cerevisiae deletion strains, locus YKL068W, stronger effect = lower value 0.993 | S. cerevisiae deletion strains, locus YKL085W, strain MDH1 (second series), stronger effect = lower value 0.98 | S. cerevisiae deletion strains, locus YKL085W, strain MDH1, stronger effect = lower value 0.98 | S. cerevisiae deletion strains, locus YKL160W, strain elf1, stronger effect = lower value 1.01 | S. cerevisiae deletion strains, locus YKL190W, strain CNB1, stronger effect = lower value 1.01 | S. cerevisiae deletion strains, locus YKR001C, strain vps1, stronger effect = lower value 0.99 | S. cerevisiae deletion strains, locus YKR026C, strain gcn3, stronger effect = lower value 0.985 | S. cerevisiae deletion strains, locus YKR091W, strain srl3, stronger effect = lower value 0.986 | S. cerevisiae deletion strains, locus YLL001W, strain dnm1, stronger effect = lower value 0.994 | S. cerevisiae deletion strains, locus YLL026W, stronger effect = lower value 0.998 | S. cerevisiae deletion strains, locus YLL041C, strain sdh2, stronger effect = lower value 0.98 | S. cerevisiae deletion strains, locus YLR027C, strain aat2, stronger effect = lower value 0.996 | S. cerevisiae deletion strains, locus YLR039C, strain RIC1, stronger effect = lower value 1.01 | S. cerevisiae deletion strains, locus YLR058C, strain SHM2, stronger effect = lower value 1.01 | S. cerevisiae deletion strains, locus YLR102C, strain apc9, stronger effect = lower value 0.991 | S. cerevisiae deletion strains, locus YLR113W, strain HOG1, stronger effect = lower value 0.984 | S. cerevisiae deletion strains, locus YLR221C, strain rsa3, stronger effect = lower value 0.947 | S. cerevisiae deletion strains, locus YLR258W, strain gsy2, stronger effect = lower value 1 | S. cerevisiae deletion strains, locus YLR262C, strain YPT6 (second series), stronger effect = lower value 0.978 | S. cerevisiae deletion strains, locus YLR262C, strain YPT6, stronger effect = lower value 1.03 | S. cerevisiae deletion strains, locus YLR268W, strain sec22, stronger effect = lower value 0.966 | S. cerevisiae deletion strains, locus YLR320W, strain mms22, stronger effect = lower value 0.96 | S. cerevisiae deletion strains, locus YLR330W, strain CHS5, stronger effect = lower value 1.01 | S. cerevisiae deletion strains, locus YLR342W, strain FKS1 (second series), stronger effect = lower value 1.04 | S. cerevisiae deletion strains, locus YLR342W, strain FKS1, stronger effect = lower value 0.974 | S. cerevisiae deletion strains, locus YLR357W, strain rsc2, stronger effect = lower value 0.986 | S. cerevisiae deletion strains, locus YLR370C, strain arc18, stronger effect = lower value 0.983 | S. cerevisiae deletion strains, locus YLR371W, strain rom2, stronger effect = lower value 0.985 | S. cerevisiae deletion strains, locus YLR384C, strain iki3, stronger effect = lower value 0.981 | S. cerevisiae deletion strains, locus YLR418C, strain cdc73, stronger effect = lower value 0.975 | S. cerevisiae deletion strains, locus YML016C, strain PPZ1, stronger effect = lower value 1.02 | S. cerevisiae deletion strains, locus YML032C, strain rad52, stronger effect = lower value 0.991 | S. cerevisiae deletion strains, locus YML120C, strain ndi1, stronger effect = lower value 1.01 | S. cerevisiae deletion strains, locus YML124C, strain tub3, stronger effect = lower value 0.991 | S. cerevisiae deletion strains, locus YMR058W, strain fet3, stronger effect = lower value 0.972 | S. cerevisiae deletion strains, locus YMR078C, strain ctf18, stronger effect = lower value 0.98 | S. cerevisiae deletion strains, locus YMR125W, strain sto1, stronger effect = lower value 1.01 | S. cerevisiae deletion strains, locus YMR129W, stronger effect = lower value 0.994 | S. cerevisiae deletion strains, locus YMR205C, strain PFK2, stronger effect = lower value 1.01 | S. cerevisiae deletion strains, locus YMR223W, strain ubp8, stronger effect = lower value 1.01 | S. cerevisiae deletion strains, locus YMR231W, strain pep5, stronger effect = lower value 0.983 | S. cerevisiae deletion strains, locus YMR263W, strain SAP30, stronger effect = lower value 1.02 | S. cerevisiae deletion strains, locus YMR307W, strain GAS1, stronger effect = lower value 1.01 | S. cerevisiae deletion strains, locus YNL067W, strain RPL9B, stronger effect = lower value 1.01 | S. cerevisiae deletion strains, locus YNL071W, strain lat1, stronger effect = lower value 0.988 | S. cerevisiae deletion strains, locus YNL128W, strain TEP1, stronger effect = lower value 1.01 | S. cerevisiae deletion strains, locus YNL153C, strain GIM3, stronger effect = lower value 0.998 | S. cerevisiae deletion strains, locus YNL183C, strain NPR1, stronger effect = lower value 0.991 | S. cerevisiae deletion strains, locus YNL209W, strain ssb2, stronger effect = lower value 0.99 | S. cerevisiae deletion strains, locus YNL233W, strain BNI4, stronger effect = lower value 1.01 | S. cerevisiae deletion strains, locus YNL248C, strain rpa49, stronger effect = lower value 0.969 | S. cerevisiae deletion strains, locus YNL250W, strain rad50, stronger effect = lower value 0.992 | S. cerevisiae deletion strains, locus YNL271C, strain bni1, stronger effect = lower value 0.975 | S. cerevisiae deletion strains, locus YNL298W, strain CLA4, stronger effect = lower value 0.991 | S. cerevisiae deletion strains, locus YNL307C, strain MCK1, stronger effect = lower value 1 | S. cerevisiae deletion strains, locus YNL322C, strain KRE1 (second series), stronger effect = lower value 0.984 | S. cerevisiae deletion strains, locus YNL322C, strain KRE1, stronger effect = lower value 1.01 | S. cerevisiae deletion strains, locus YNR049C, strain mso1, stronger effect = lower value 0.984 | S. cerevisiae deletion strains, locus YNR052C, strain pop2, stronger effect = lower value 0.987 | S. cerevisiae deletion strains, locus YOL006C, strain TOP1, stronger effect = lower value 0.999 | S. cerevisiae deletion strains, locus YOL012C, strain htz1 0.813 | S. cerevisiae deletion strains, locus YOL147C, strain pex11, stronger effect = lower value 0.996 | S. cerevisiae deletion strains, locus YOR001W, strain rrp6, stronger effect = lower value 0.923 | S. cerevisiae deletion strains, locus YOR061W, strain CKA2, stronger effect = lower value 1.02 | S. cerevisiae deletion strains, locus YOR069W, strain VPS5, stronger effect = lower value 1.01 | S. cerevisiae deletion strains, locus YOR070C, strain gyp1, stronger effect = lower value 0.987 | S. cerevisiae deletion strains, locus YOR080W, strain dia2, stronger effect = lower value 0.987 | S. cerevisiae deletion strains, locus YOR083W, strain WHI5, stronger effect = lower value 1.02 | S. cerevisiae deletion strains, locus YOR106W, strain vam3, stronger effect = lower value 1.02 | S. cerevisiae deletion strains, locus YOR136W, strain idh2, stronger effect = lower value 0.994 | S. cerevisiae deletion strains, locus YOR144C, strain elg1, stronger effect = lower value 0.994 | S. cerevisiae deletion strains, locus YOR184W, strain ser1, stronger effect = lower value 0.949 | S. cerevisiae deletion strains, locus YOR231W, strain MKK1, stronger effect = lower value 0.983 | S. cerevisiae deletion strains, locus YOR265W, strain rbl2, stronger effect = lower value 0.989 | S. cerevisiae deletion strains, locus YOR270C, strain vph1, stronger effect = lower value 0.953 | S. cerevisiae deletion strains, locus YOR290C, strain snf2, stronger effect = lower value 1 | S. cerevisiae deletion strains, locus YOR316C, strain cot1, stronger effect = lower value 0.992 | S. cerevisiae deletion strains, locus YPL051W, strain arl3, stronger effect = lower value 0.996 | S. cerevisiae deletion strains, locus YPL055C, strain LGE1, stronger effect = lower value 1.04 | S. cerevisiae deletion strains, locus YPL078C, strain atp4, stronger effect = lower value 1.01 | S. cerevisiae deletion strains, locus YPL106C, strain sse1, stronger effect = lower value 0.977 | S. cerevisiae deletion strains, locus YPL240C, strain hsp82, stronger effect = lower value 0.99 | S. cerevisiae deletion strains, locus YPL241C, strain CIN2, stronger effect = lower value 1 | S. cerevisiae deletion strains, locus YPL256C, strain CLN2, stronger effect = lower value 1.05 | S. cerevisiae deletion strains, locus YPR119W, strain clb2, stronger effect = lower value 0.991 | S. cerevisiae deletion strains, locus YPR141C, strain kar3, stronger effect = lower value 0.991 | S. cerevisiae deletion strains, locus YPR163C, strain tif3, stronger effect = lower value 0.987 | S. cerevisiae deletion strains, locus YPR167C, strain met16, stronger effect = lower value 0.995 | S. cerevisiae deletion strains, strain wtn01, stronger effect = lower value 0.987 | S. cerevisiae strains, strain wild type, stronger effect = lower value 1.02
